Experiment [1] can be described thus: inhibitors of TNFa-induced NFkB p65 translocation, primary screen, imaging, HUVEC, MLSMR starter and 10KST1 sets (AID 438;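 active = inhibition above 20% together with a positive visual image hit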;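 note: compound added about 3h40 before a 20 min TNFalpha stimulation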;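 for inhibition: signal is the nuclear over cytoplasmic p65 intensity ratio per well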). The following applies: HUVEC TNFa-induced p65 nuclear translocation; cell count: measured here: nuclei count (cytotoxicity indicator), at 2.08 µM; inhibition: at 2 µM, stronger effect = higher value, 0% TNFa-plus-vehicle, 100% no-TNFa wells.
The nature of experiment [2]: inhibitors of mutant huntingtin aggregation, primary screen, imaging, exon1htt(103Q)mCFP cells, high-content imaging (AID 483;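 active = visual image review flags a hit and inhibition of aggregation exceeds 20%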;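 note: compound exposure lasted 3 days before fixation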;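 for nuclei count: percent of the per-plate median nuclei count of sample wells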). The conditions noted are these: exon1htt(103Q)mCFP cell line, aggregate imaging, at 2 µM; inhibition of aggregation: stronger effect = higher value; nuclei count: measured here: cell count, toxicity.
Experiment [3] is described as follows: inhibitors of E-selectin induction by TNFa, primary screen, imaging, HUVEC, immunofluorescence, MLSMR starter and 10KST1 sets (AID 487;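 active = visually confirmed hit in the image check and inhibition above 20%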;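 for inhibition: signal is fraction of cell area covered by stained E-selectin grains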;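 for nuclei count: 100% = median nuclei count of all wells on the same plate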). The following applies: HUVEC TNFalpha-induced E-selectin immunofluorescence imaging, at 2 µM; inhibition: stronger effect = higher value; nuclei count: measured here: cell number, toxicity.
Experiment [4] deals with Voltage-gated potassium channel subunit beta-2 (Rattus norvegicus) (UniProt P62483). Briefly: KvBeta enzyme negative modulators, primary screen, biochemical, NADPH fluorescence (AID 622;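 active = fluorescence slope higher than the sample average by over 3 SD, cut at about -0.22 in these data, passing the limit was not always enough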;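 note: slope of raw intensity against log time taken from 70 to 1610 s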). The conditions noted are these: recombinant KvBeta, 4-cyanobenzaldehyde reduction, at 10 µM, stronger effect = higher value.
Sequence of Voltage-gated potassium channel subunit beta-2 (Rattus norvegicus) (P62483 whole entry, looked up): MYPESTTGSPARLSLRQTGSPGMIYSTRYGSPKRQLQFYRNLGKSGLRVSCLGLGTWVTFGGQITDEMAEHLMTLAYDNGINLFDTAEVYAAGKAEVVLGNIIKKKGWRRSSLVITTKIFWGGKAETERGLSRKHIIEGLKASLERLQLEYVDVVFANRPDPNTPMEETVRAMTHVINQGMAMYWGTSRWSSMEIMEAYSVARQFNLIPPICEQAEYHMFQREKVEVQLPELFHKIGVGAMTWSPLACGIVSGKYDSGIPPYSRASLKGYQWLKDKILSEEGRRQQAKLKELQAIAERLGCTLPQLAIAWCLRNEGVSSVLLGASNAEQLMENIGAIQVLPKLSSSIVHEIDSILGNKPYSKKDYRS
Experiment [5] has the same target. Kind of experiment: KvBeta positive modulators, primary screen, biochemical, NADPH fluorescence (AID 623;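 active = NADPH fluorescence slope more negative than the mean of all samples by about 3 SD, 99.7% confidence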;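 note: fluorescence intensity change per second fitted from 20 to 320 s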). The conditions noted are these: Recombinant KvBeta, NADPH fluorescence decrease slope, 10 min; at 10 µM; stronger effect = lower value.
The target of experiment [6] is Alpha-2C adrenergic receptor (Homo sapiens) (UniProt P18825). Briefly: modulators of alpha2C/GIRK thallium flux, primary screen, cell-based, HEK293 alpha2C/GIRK1/2 (AID 624;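 active = fluorescence slope after compound addition differing from the mean of all screened samples at 99.7% confidence, in either direction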;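 note: slope of fluorescence ratio to pre-addition baseline per second over 15 to 24 s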). The conditions noted are these: thallium flux BTC fluorescence, at 10 µM, actives lie on both sides.
Sequence of Alpha-2C adrenergic receptor (Homo sapiens) (P18825 whole entry, looked up): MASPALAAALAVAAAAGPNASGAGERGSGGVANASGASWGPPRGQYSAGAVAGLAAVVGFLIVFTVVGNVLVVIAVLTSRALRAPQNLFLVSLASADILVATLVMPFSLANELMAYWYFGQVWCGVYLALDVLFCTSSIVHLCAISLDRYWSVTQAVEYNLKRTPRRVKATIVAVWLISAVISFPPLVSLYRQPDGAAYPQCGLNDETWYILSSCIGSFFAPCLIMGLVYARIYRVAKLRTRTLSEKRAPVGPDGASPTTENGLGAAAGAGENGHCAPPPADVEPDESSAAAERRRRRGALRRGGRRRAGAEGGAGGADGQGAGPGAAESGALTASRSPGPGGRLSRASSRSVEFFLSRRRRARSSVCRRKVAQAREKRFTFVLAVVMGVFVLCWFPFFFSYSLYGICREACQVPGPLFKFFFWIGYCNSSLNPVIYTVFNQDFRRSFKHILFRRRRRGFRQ
Experiment [7] is described as follows: inhibitors of Sendai virus-induced IRF3 signaling, primary screen, TLR/RLR signaling modifier project, cell-based, Sendai virus stimulus, luciferase, 10K MLSCN set (AID 602276).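 Note: firefly luciferase from ISG56 promoter only with Renilla not read in this screen; 0% = Sendai virus plus DMSO and 100% = medium plus DMSO without virus.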 The conditions noted are these: HEK293 RL24 IRF3 luciferase reporter, at 10 µM, stronger effect = higher value. In general terms: Reporter assays use an easily measured gene product as a stand-in for the process of interest.

Experiment [8] can be described thus: inhibitors of poly I:C-induced TLR3 signaling, primary screen, cell-based, poly I:C stimulus, luciferase, 10K MLSCN set (AID 602277;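 active = inhibition of the reporter signal at or above 50%; inactive = inhibition below 50%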). The following applies: HEK293-TLR3 RL24 IRF3 luciferase reporter, at 10 µM, stronger effect = higher value.

Each structure is given as a SMILES string. Active and inactive are the calls of the source.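 Rule for the calls, unless noted: active = inhibition at or above 50% at 10 µM; inactive = inhibition below 50%.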

Regarding `COc1ccc2cc(C(=O)NCc3ccco3)c(=Nc3ccc(C(=O)O)cc3)oc2c1`, the cell count in experiment [1] is 507. In addition, the inhibition (usually the change of the read-out against control, counted positive when it falls) is -12.8% (inactive) in experiment [1], -56.7% (inactive) in experiment [3], 16.4% (inactive) in experiment [7] and 3.42% (inactive) in experiment [8]. For the same molecule, in experiment [2], the inhibition of aggregation was 19% (inactive). The nuclei count in experiment [2] is 96.3%; in experiment [3], 120%. For the same molecule, the fluorescence slope in experiment [4] was -0.372 (inactive). The NADPH fluorescence slope in experiment [5] is -5.2e-05 (inactive). Further, the slope in experiment [6] was 0.00401 (inactive).
`O=C(NCc1cccs1)C1CCN(S(=O)(=O)c2cccs2)CC1`: in experiment [1], the cell count came out at 353. The inhibition in experiment [1] is 4.5% (inactive); in experiment [3] it was -13.4% (inactive); in experiment [7], 7.22% (inactive); in experiment [8], 15% (inactive). In experiment [2], the inhibition of aggregation is 0.9% (inactive). For the same molecule, the nuclei count in experiment [2] amounted to 99.2%; in experiment [3] it was 120%. The fluorescence slope in experiment [4] was -0.619 (inactive). In experiment [5], the NADPH fluorescence slope was -1.4e-05 (inactive). Moreover, the slope in experiment [6] is 0.00617 (inactive).
In the case of `CCN(CCCNS(=O)(=O)c1ccc2c(c1)oc(=O)n2C)c1cccc(C)c1`, the cell count in experiment [1] stood at 740. The inhibition in experiment [1] was -0.6% (inactive); in experiment [3] it was -21.3% (inactive); in experiment [7], 18.1% (inactive); in experiment [8], 32.9% (inactive). The inhibition of aggregation in experiment [2] is -22.6% (inactive). Besides, the nuclei count in experiment [2] is 110%; in experiment [3] it was 102%. In addition, the fluorescence slope in experiment [4] was -0.574 (inactive). For the same molecule, the NADPH fluorescence slope in experiment [5] is 9.4e-07 (inactive). The slope in experiment [6] is 0.00612 (inactive).
Regarding `CC(=O)NC(C)c1nc2ccccc2n1C(C)C` (centres undefined), the cell count in experiment [1] worked out at 588. In addition, the inhibition is 11.5% (inactive) in experiment [1], -50.6% (inactive) in experiment [3], 14.5% (inactive) in experiment [7] and 42.2% (inactive) in experiment [8]. Moreover, the inhibition of aggregation in experiment [2] was -2.2% (inactive). Moreover, the nuclei count in experiment [2] came to 98.7%; in experiment [3], 121%. In addition, in experiment [4], the fluorescence slope is -0.551 (inactive). Also, the NADPH fluorescence slope in experiment [5] was -2.4e-05 (inactive). In addition, the slope in experiment [6] was 0.00604 (inactive).
Take `CC1=C(C(=O)OC2CCCCC2)C(c2ccc(C)o2)C2=C(CC(C)(C)CC2=O)N1` (centres undefined): the cell count in experiment [1] was 493. Besides, the inhibition in experiment [1] was -2.4% (inactive); in experiment [3], -13.3% (inactive); in experiment [7], 7.33% (inactive); in experiment [8], 29.1% (inactive). In addition, the inhibition of aggregation in experiment [2] is 3.3% (inactive). Moreover, the nuclei count in experiment [2] came out at 122%; in experiment [3] it was 112%. In addition, the fluorescence slope in experiment [4] was -0.25 (inactive). Besides, the NADPH fluorescence slope in experiment [5] is -1.1e-05 (inactive). In experiment [6], the slope is 0.0052 (inactive).
As for `CCn1c(SCC(=O)N2CCOCC2)nc2c(c1=O)SC(C)C2` (centres undefined), the cell count in experiment [1] was 298. Also, the inhibition in experiment [1] was 9.4% (inactive); in experiment [3], 20% (inactive); in experiment [7], -5.39% (inactive); in experiment [8], 4.93% (inactive). Further, in experiment [2], the inhibition of aggregation was 21.4% (inactive). Further, the nuclei count in experiment [2] amounted to 89.2%; in experiment [3], 93.4%. The fluorescence slope in experiment [4] is -0.542 (inactive). Further, the NADPH fluorescence slope in experiment [5] was -3.5e-06 (inactive). Also, the slope in experiment [6] is 0.00531 (inactive).
In the case of `COc1ccc2nc(SCC(=O)NC(C)C)[nH]c2c1`, in experiment [1], the cell count was 626. Further, the inhibition was 1.4% (inactive) in experiment [1], -35.2% (inactive) in experiment [3], -7.68% (inactive) in experiment [7] and -5% (inactive) in experiment [8]. Also, the inhibition of aggregation in experiment [2] was -0.8% (inactive). The nuclei count in experiment [2] came out at 104%; in experiment [3], 107%. For the same molecule, the fluorescence slope in experiment [4] was -0.478 (inactive). Moreover, in experiment [5], the NADPH fluorescence slope was 5.9e-05 (inactive). Further, in experiment [6], the slope was 0.0062 (inactive).
On to `O=C1C(Cl)=C(N2CCOCC2)C(=O)N1CCc1ccccc1`, for which the cell count in experiment [1] was determined as 373. Besides, the inhibition in experiment [1] is 2.8% (inactive); in experiment [3], -20.9% (inactive); in experiment [7], -18.6% (inactive); in experiment [8], -16.7% (inactive). Further, the inhibition of aggregation in experiment [2] was -26.1% (inactive). For the same molecule, the figures for the nuclei count in experiment [2] and in experiment [3] were 97.1% and 94.6%, respectively. Further, the fluorescence slope in experiment [4] was -0.356 (inactive). Also, the NADPH fluorescence slope in experiment [5] was -8.5e-06 (inactive). Further, the slope in experiment [6] was 0.0076 (inactive).
Regarding `COc1ccc2[nH]c(=O)c(CN(CC3CCCO3)C(=O)Nc3ccc(F)cc3)cc2c1` (centres undefined), in experiment [1], the cell count is 621. For the same molecule, the inhibition was 3% (inactive) in experiment [1], -38.1% (inactive) in experiment [3], -18.3% (inactive) in experiment [7] and -13.3% (inactive) in experiment [8]. Moreover, the inhibition of aggregation in experiment [2] was 12.1% (inactive). Besides, the nuclei count in experiment [2] stood at 95.3%; in experiment [3], 114%. In addition, the fluorescence slope in experiment [4] is -0.512 (inactive). Also, the NADPH fluorescence slope in experiment [5] is 7.8e-06 (inactive). For the same molecule, in experiment [6], the slope is 0.00737 (inactive).
Consider `Cc1ccc(Cn2c(CN3CCOCC3)nc3c2c(=O)n(C)c(=O)n3C)cc1`, for which the cell count in experiment [1] turned out to be 332. Besides, the inhibition was 19.7% (inactive) in experiment [1], -3.6% (inactive) in experiment [3], 2.2% (inactive) in experiment [7] and 26.6% (inactive) in experiment [8]. The inhibition of aggregation in experiment [2] is 16.7% (inactive). In addition, the nuclei count in experiment [2] and in experiment [3] was 104% throughout. The fluorescence slope in experiment [4] was -0.48 (inactive). In addition, in experiment [5], the NADPH fluorescence slope is -4.2e-05 (inactive). For the same molecule, the slope in experiment [6] was 0.00599 (inactive).
Turning to `O=C(c1ccc(-c2ccccc2)cc1)N1CCN(c2ncccn2)CC1`, the cell count in experiment [1] amounted to 332. Further, the inhibition in experiment [1] is -21.2% (inactive); in experiment [3], -38.6% (inactive); in experiment [7] it was 2.14% (inactive); in experiment [8], 28.8% (inactive). Moreover, the inhibition of aggregation in experiment [2] was 11.5% (inactive). Further, the nuclei count in experiment [2] was found to be 76%; in experiment [3], 85.3%. In experiment [4], the fluorescence slope is -0.429 (inactive). Moreover, in experiment [5], the NADPH fluorescence slope was -2.4e-06 (inactive). Also, in experiment [6], the slope is 0.00541 (inactive).
For the molecule `CCOc1ccccc1NC(=O)CC1Nc2cc(C)c(C)cc2NC1=O` (centres undefined), the cell count in experiment [1] turned out to be 374. For the same molecule, the inhibition was 1.8% (inactive) in experiment [1], -48.5% (inactive) in experiment [3], 14.6% (inactive) in experiment [7] and 26% (inactive) in experiment [8]. The inhibition of aggregation in experiment [2] is 23.2% (inactive). Besides, the nuclei count turned out to be 94.4% in experiment [2] and 105% in experiment [3]. Further, the fluorescence slope in experiment [4] is -0.265 (inactive). Further, the NADPH fluorescence slope in experiment [5] was -1.1e-05 (inactive). Besides, the slope in experiment [6] was 0.00531 (inactive).
In the case of `Cc1nn(C)c(C)c1CNC(=O)c1cc2n(n1)C(C(F)(F)F)CC(c1cccs1)N2` (centres undefined), in experiment [1], the cell count was 565. Moreover, the inhibition is 1.9% (inactive) in experiment [1], -65% (inactive) in experiment [3], -2.09% (inactive) in experiment [7] and -24.4% (inactive) in experiment [8]. For the same molecule, in experiment [2], the inhibition of aggregation was -16.5% (inactive). Besides, the figures for the nuclei count in experiment [2] and in experiment [3] were 95.1% and 115%, respectively. For the same molecule, the fluorescence slope in experiment [4] was -0.583 (inactive). Also, the NADPH fluorescence slope in experiment [5] was -6.9e-05 (inactive). The slope in experiment [6] is 0.00578 (inactive).
As to `Cc1c(C(=O)OCCOC(C)C)[nH]c2c1C(=O)CC(c1ccco1)C2` (centres undefined), the cell count in experiment [1] was found to be 482. Moreover, the inhibition in experiment [1] is 18% (inactive); in experiment [3] it was -59.6% (inactive); in experiment [7], 13.8% (inactive); in experiment [8], 82.1% (active). Moreover, in experiment [2], the inhibition of aggregation was -3.7% (inactive). Also, the figures for the nuclei count in experiment [2] and in experiment [3] were 5.8% and 83.1%, respectively. Also, in experiment [4], the fluorescence slope is -0.553 (inactive). Also, the NADPH fluorescence slope in experiment [5] is -3.5e-05 (inactive). Besides, the slope in experiment [6] was 0.00564 (inactive).

These data come from PubChem BioAssay.
